The results in this text go back to PubChem BioAssay AID1038 (National Center for Advancing Translational Sciences (NCATS), 2008).

Records with an inconclusive call do not appear. The source made the active and inactive calls. Calls follow the shape of the full dose curve.

The nature of the assay: Normal 1 Cell Viability Secondary Assay for qHTS Assay for Epigenetic Modulators. Particulars: Normal 1 bronchial epithelial viability, MTS, 4 d. The text has this: NIH Molecular Libraries Screening Centers Network [MLSCN] NIH Chemical Genomics Center [NCGC] MLSCN Grant: 1 X01 MH079860-01 Assay Provider: Elisabeth D. Martinez, University of Texas SW Medical Center NCGC Assay Overview: This secondary assay characterizes selected actives identified in the qHTS of the Locus Derepression (LDR) assay (PubChem AID 597). The LDR assay detects the derepression of a GFP reporter that is stably integrated in a region of the genome of murine c127i mammary cells that is presumably silenced. Compounds that cause derepression of the locus to express GFP are identified by enumerating GFP positive cells using a laser-scanning microplate cytometer. Selected LDR actives were assayed for killing of Normal 1, a patient-derived normal bronchial epithelial line matched to NSCLC 1, a nonsmall cell lung carcinoma line from the same patient. The Normal 1 line assays the cytoxicity of test compounds on normal lung cells. Normal 1 cell viability was measured using Cell Titer 96 AQueous One (Promega), an assay which detects the ability of metabolically active cells to reduce a tetrazolium salt substrate (MTS), into a soluble formazan product that can be measured by colorimetry.
NCGC Assay Protocol Summary Normal 1 cells were plated in 96-well flat bottom tissue culture dishes (Corning) and grown overnight at 37 C and 5% CO2, then treated with compounds, incubated 4 days, and assayed for viability using the Cell Titer 96 AQueous One kit (Promega) according to the manufacturer's protocol. Absorbance at 490 nm and 650 nm (reference) was measured by a Spectra Max (Molecular Devices). Data were normalized to the untreated control (100% viability). Each cell line was tested in one or two independent assays, each containing 4 or 8 replicates. For further details, see R.L. Johnson, W. Huang, A. Jadhav, C.P. Austin, J. Inglese, E.D. Martinez, A Quantitative High-Throughput Screen Identifies Potential Epigenetic Modulators of Gene Expression, Analytical Biochemistry (2007), doi: 10.1016/j.ab.2007.12.028

`CC(/C=C/C(=O)NO)=C\[C@@H](C)C(=O)c1ccc(N(C)C)cc1`: the Potency was 200 nM (active).

Consider `CC(C)C(=O)NC(c1ccc(N(C)C)cc1)c1ccc2cccnc2c1O` (configuration not stated), for which the Potency is 6000 nM (active). `CN1C(=S)SC(c2ccccc2)N(C)C1c1ccccc1` (configuration not stated): the molecule was called inactive. For the molecule `CC(C)C(=O)NC(c1ccco1)c1ccc2cccnc2c1O` (configuration not stated), the Potency is 9000 nM (active).

In the case of `O=C(CSc1cccc2cccnc12)NCc1ccccc1`, the molecule was classed as inactive. Take `O=Nc1ccc(O)c2ncccc12`: the Potency is 3000 nM (active). Same read-out and setting: the result for `CC(C)C(=O)NC(c1ccco1)c1cc([N+](=O)[O-])c2cccnc2c1O` (configuration not stated) reads 800 nM (active).
